# Source: PubChem BioAssay (Tox21)
# Inconclusive results are not listed. Where a call stands in place of a potency, no number is given. Activity calls are given as the source filed them. Calls follow the shape of the dose curve; as a rule, active = well fitted activation curve with a large enough effect in the repeat runs; inconclusive = weak or mixed curves; inactive = flat fitted curve, though single readings scatter.
# Assay: A CellTox Green Cytotoxicity Assay to monitor cytotoxicity in HEK293 cells - 16 hour (AID 1224888); also: nearly all actives have a fitted effect of over 35% in size
# Details: CellTox Green fluorescence; series mostly up to 76.8 µM
# Text: National Center for Advancing Translational Sciences [NCATS]
# NIH Chemical Genomics Center [NCGC]
# U.S. Environmental Protection Agency [EPA]
# National Institutes of Environmental Health Sciences [NIEHS]
# National Toxicology Program [NTP]
# Cell-based models are critical for drug discovery. Determining the natural cytotoxic effects resulting from test compounds is an essential research activity. A CellTox Green Cytotoxicity Assay to monitor cytotoxicity in real time of continues cell culture during 40 hours of the compound treatment was used to screen Tox21 10K library compounds in Hek293 cells. CellTox Green Cytotoxicity Assay is a nonlytic, homogeneous, biofluorescent method to measure cytotoxicity in cell culture after experimental manipulation. The assay system uses a proprietary asymmetric cyanine dye that is excluded from viable cells but preferentially stains the dead cell's DNA. […] Viable cells produce no appreciable increases in fluorescence. Therefore, the fluorescence signal produced by the binding interaction with dead cell DNA is proportional to cytotoxicity.
# The mixture of Hek293 cell suspension and reagents were dispensed at 600cells/6 ul/well in 1536-well tissue culture treated black solid bottom plates using a Multidrop dispenser. After the assay plates were incubated at a 37 C/5% CO2 incubator for 5 hours, 23 nL of compounds dissolved in DMSO, positive and negative controls was transferred to the assay plate by a pintool work station. The plates were incubated at 37 C for 40 hours. The fluorescence intensity were measured at 0h, 8h, 16h, 24h, 32h and 40h time points using ViewLux plate reader during compound treatment.
# Potency is read from the fitted curve at half-maximal effect.
Structure (SMILES),Potency,activity change
COC(C)(C)CCO,inactive,
S=C([S-])NCCNC(=S)[S-].[Mn+2],inactive,
C[Si](C)(CCCN)O[Si](C)(C)CCCN,inactive,
CCOc1ccc(N)c([N+](=O)[O-])c1,inactive,
CCC(C)O (stereo not given),inactive,
CCCCCCc1ccc(-c2ccc(C#N)cc2)cc1,inactive,
O=C(O)c1ccco1,inactive,
CC(=O)[O][Al][O]C(C)=O,inactive,
CCO[Si](CCCCl)(OCC)OCC,inactive,
CCN(CC)CCNc1ccc(CNC=O)c2sc3ccc(OC)cc3c(=O)c12,inactive,
CCN(CC)c1ccc(C(=C2C=CC(=[N+](CC)CC)C=C2)c2cc(S(=O)(=O)O)ccc2S(=O)(=O)[O-])cc1,inactive,
NC(N)=NCCC[C@H](N)C(=O)O,,"-19.2% [at 6.97 µM, hits give high values] (inactive)"
O=C(O)CC(=O)C(=O)O,inactive,
COc1cc(Cl)c(OC)cc1N,inactive,
CN(C)CCN(Cc1ccsc1)c1ccccn1,inactive,
CC(=O)NO,inactive,
CCCCC(CC)COC(=O)COc1ccc(Cl)cc1Cl (stereo not given),inactive,
CC(C)C[C@H]1C(=O)N2CCC[C@H]2[C@]2(O)O[C@](NC(=O)[C@@H]3C=C4c5cccc6[nH]c(Br)c(c56)C[C@H]4N(C)C3)(C(C)C)C(=O)N12,inactive,
C=CCOC(=O)CCC1CCCCC1,inactive,
C[C@H]1C[C@H]2[C@@H]3CCC4=CC(=O)C=C[C@]4(C)[C@@]3(Cl)[C@@H](O)C[C@]2(C)[C@@]1(O)C(=O)CO,inactive,

Structure (SMILES),Potency,activity change
CC(C)(CO)[N+](=O)[O-],inactive,
CCn1cc(C(=O)O)c(=O)c2cnc(N3CCNCC3)nc21,inactive,
COc1cc2c(cc1OC)C(C(C(=O)N(CCc1ccc(OC)c(OC)c1OC)CCc1ccc(OC)c(OC)c1OC)c1ccccc1)=NCC2 (stereo not given),inactive,
O=C(Nc1ccc(S(=O)(=O)N2CCOCC2)cc1)c1cc(Cl)ccc1NS(=O)(=O)c1ccc(Cl)s1,23.9 µM (active),
C/C=C/C(=O)CC,,"0.377% [at 15.8 µM, hits give high values] (inactive)"
C#CCN(C)CCCOc1ccc(Cl)cc1Cl,inactive,
C=CC(=O)OCCOc1ccccc1,inactive,
COc1ccc(S(=O)(=O)N2C(=O)[C@@](c3ccccc3OC)(N3C[C@H](O)C[C@H]3C(=O)N(C)C)c3cc(Cl)ccc32)c(OC)c1,inactive,
COC(=O)c1ccc(I)cc1S(=O)(=O)NC(=O)Nc1nc(C)nc(OC)n1,inactive,
OCCNCc1ccccc1,inactive,
Brc1c2ccccc2cc2ccccc12,inactive,
Nc1cccc([N+](=O)[O-])c1,inactive,
CCCCCCCCCCCCCCOS(=O)(=O)O,43.6 µM (active),
Cc1cc(C(=O)O)ccc1[N+](=O)[O-],inactive,
CNCCCN1c2ccccc2CCc2ccccc21,inactive,
Cc1oc2c(NC(=O)c3c(Cl)cccc3Cl)cccc2c1C(C)(C)O,inactive,
CC(C)Cc1ccc(C(C)C(=O)OCc2ccccn2)cc1 (stereo not given),inactive,
CCCCCCCCCOS(=O)(=O)O,inactive,
O=C(O)CNCC(=O)O,,"2.15% [at 6.97 µM, hits give high values] (inactive)"
CCOC(=O)C(O)c1ccccc1 (stereo not given),inactive,
